# Assay results published in ChEMBL document CHEMBL4513146, “CO-ADD screening of Karazin Kharkiv National University (Ukraine) compounds”.
# Results with a measured potency or affinity are listed apart.
# Legend:
# [1] = system: Klebsiella pneumoniae; conditions: Concentration 32 ug.mL-1;; ASSAY_TEST Inhibition of Bacterial Growth; detection method Absorption (OD600); MEDIA CAMHB; plate type 384well; NBS; CORNING #3640; time 18 hr
# [2] = system: Candida albicans; conditions: Concentration 32 ug.mL-1; ASSAY_TEST Inhibition of Fungal Growth; detection method Absorption (OD530)
# [3] = system: Cryptococcus neoformans; conditions: Concentration 32 ug.mL-1; ASSAY_TEST Inhibition of Fungal Growth; detection method Resazurin; Absorption (OD600-OD570); plate type 384well; NBS; CORNING #3640
smiles,measurement,setting,value
CCc1ccccc1Sc1nccn2c(=O)n(CC(=O)Nc3cccc(Br)c3)nc12,Inhibition,[1],8.38%
same,Inhibition,[2],2.9%
same,Inhibition,[3],-6.91%
COC(=O)c1ccc(NC(=O)CSc2nc3ccccc3n3c(C(C)C)nnc23)cc1,Inhibition,[1],12.96%
same,Inhibition,[2],4.43%
same,Inhibition,[3],-21.14%
O=C(Cn1nc2c(Sc3cccc(F)c3)nccn2c1=O)Nc1cccc(Br)c1,Inhibition,[1],7.1%
same,Inhibition,[2],-0.26%
same,Inhibition,[3],-2.48%
COc1cccc(-n2ccn3c(SCc4cccc(C)c4)nnc3c2=O)c1,Inhibition,[1],11.77%
same,Inhibition,[2],3.62%
same,Inhibition,[3],-12.18%
COc1ccccc1CNC(=O)Cn1nc2c(N3CCC(C)CC3)nccn2c1=O,Inhibition,[1],13.15%
same,Inhibition,[2],4.39%
same,Inhibition,[3],-8.45%
Cc1cccc(N(Cc2ccc(F)cc2)S(=O)(=O)c2cccn3c(C)nnc23)c1,Inhibition,[1],7.81%
same,Inhibition,[2],3.26%
same,Inhibition,[3],-8.62%
N#Cc1cccc(NC(=O)CSc2nnc3c4cc(-c5ccc(F)cc5)nn4ccn23)c1,Inhibition,[1],16.47%
same,Inhibition,[2],16.76%
same,Inhibition,[3],-30.63%
Cc1nnc2c(SCC(=O)N3CCN(c4ccc(F)cc4)CC3)nc3ccccc3n12,Inhibition,[1],12.85%
same,Inhibition,[2],2.24%
same,Inhibition,[3],-2.43%
COC(=O)c1ccc(NC(=O)Cn2nc3nc(N4CCCCCC4)ccn3c2=O)cc1,Inhibition,[1],12.29%
same,Inhibition,[2],5.24%
same,Inhibition,[3],-8.37%
Cc1ccc(F)cc1NC(=O)CSc1nc2ccccc2n2c(C)nnc12,Inhibition,[1],10%
same,Inhibition,[2],1.14%
same,Inhibition,[3],-19.09%
COc1cc(NC(=O)Cn2nc3c4c5c(sc4ncn3c2=O)CCCC5)cc(OC)c1OC,Inhibition,[1],9%
same,Inhibition,[2],0.11%
same,Inhibition,[3],-14.64%
CCC(Sc1nnc2c(=O)n(-c3ccc(C)c(C)c3)ccn12)C(=O)Nc1cc(OC)ccc1OC (stereo not drawn),Inhibition,[1],5.57%
same,Inhibition,[2],2.66%
same,Inhibition,[3],-6.72%
CSc1cccc(NC(=O)Cn2nc3ccc(SC4CCCCC4)nn3c2=O)c1,Inhibition,[1],4.23%
same,Inhibition,[2],0.23%
same,Inhibition,[3],-8.34%
Cc1ccc(NC(=O)Cn2c(=O)c3nnc(C(C)C)n3c3ccccc32)cc1F,Inhibition,[1],13.19%
same,Inhibition,[2],0.6%
same,Inhibition,[3],-30.05%
O=c1n(Cc2c(F)cccc2Cl)nc2ccc(-c3ccccc3)nn12,Inhibition,[1],-0.01%
same,Inhibition,[2],8.72%
same,Inhibition,[3],-10.32%
Cc1cccc(C)c1NC(=O)Cn1nc2c3c4c(sc3ncn2c1=O)CCCC4,Inhibition,[1],12.26%
same,Inhibition,[2],11.56%
same,Inhibition,[3],-19.68%
Cc1nnc2c(=O)n(CC(=O)Nc3ccc(C(C)C)cc3)c3ccccc3n12,Inhibition,[1],15.67%
same,Inhibition,[2],5.98%
same,Inhibition,[3],-14.04%
CSc1ccc(CNC(=O)CCc2nnc3c(N4CCCCC4)nc4ccccc4n23)cc1,Inhibition,[1],12.88%
same,Inhibition,[2],3.51%
same,Inhibition,[3],-30.87%
COc1ccc(NC(=O)Cn2nc3ccc(SCc4ccc(Cl)cc4)nn3c2=O)cc1Cl,Inhibition,[1],-2.5%
same,Inhibition,[2],38.9%
same,Inhibition,[3],-13.55%
COc1ccc(Cn2nc3ccc(-c4ccc(Cl)cc4)nn3c2=O)cc1F,Inhibition,[1],16.23%
same,Inhibition,[2],0.27%
same,Inhibition,[3],-15.51%
CCc1nnc2c(S(=O)(=O)N(Cc3cc(F)cc(F)c3)c3ccccc3)cccn12,Inhibition,[1],9.94%
same,Inhibition,[2],6.55%
same,Inhibition,[3],-7.12%
COc1ccc(NC(=O)Cn2nc3ccc(-c4ccccc4)nn3c2=O)cc1,Inhibition,[1],5.42%
same,Inhibition,[2],2.69%
same,Inhibition,[3],-8.43%
CCc1nnc2c(SCC(=O)Nc3ccc(OC)c(Cl)c3)nc3ccccc3n12,Inhibition,[1],11.84%
same,Inhibition,[2],5.38%
same,Inhibition,[3],-21.55%
COc1ccc(NC(=O)c2ccc3nn(CC(=O)Nc4ccc(S(C)(=O)=O)cc4)c(=O)n3c2)cc1,Inhibition,[1],1.84%
same,Inhibition,[2],15.13%
same,Inhibition,[3],-4.16%
Cc1ccc(-c2cc3c4nn(CC(=O)Nc5cc(F)ccc5C)c(=O)n4ccn3n2)cc1C,Inhibition,[1],2.94%
same,Inhibition,[2],-1.13%
same,Inhibition,[3],-10.17%
Cc1ccc2c(c1)N(C(=O)Cn1nc3ccc(SCc4ccc(Cl)cc4)nn3c1=O)CCO2,Inhibition,[1],7.49%
same,Inhibition,[2],29.58%
same,Inhibition,[3],-22.86%
Cc1ccccc1CN(c1ccc(Cl)cc1)S(=O)(=O)c1cccn2c(C)nnc12,Inhibition,[1],11.42%
same,Inhibition,[2],2.31%
same,Inhibition,[3],-9.98%
O=c1c2nnc(SCc3cccc(C(F)(F)F)c3)n2ccn1-c1ccc(Br)cc1,Inhibition,[1],4%
same,Inhibition,[2],27.57%
same,Inhibition,[3],-8.16%
CCCNC(=O)Cn1nc2nc(Nc3ccc(F)cc3)ccn2c1=O,Inhibition,[1],-2.03%
same,Inhibition,[2],-0.03%
same,Inhibition,[3],-13.31%
Cc1ccc(-c2ccc3nn(CC(=O)Nc4cccc(Cl)c4)c(=O)n3n2)cc1C,Inhibition,[1],4.06%
same,Inhibition,[2],0.61%
same,Inhibition,[3],-15.53%
O=C(CSc1nc2ccccc2n2cnnc12)NCc1ccccc1Cl,Inhibition,[1],2.85%
same,Inhibition,[2],0.3%
same,Inhibition,[3],-14.6%
O=C(Cn1nc2c(SC3CCCCC3)nccn2c1=O)NCc1ccc(F)cc1,Inhibition,[1],9.17%
same,Inhibition,[2],0.24%
same,Inhibition,[3],-16.51%
CCC(C)NC(=O)Cn1nc2n(Cc3ccco3)c(=O)c3sccc3n2c1=O (stereo not drawn),Inhibition,[1],10.15%
same,Inhibition,[2],-0.07%
same,Inhibition,[3],-9.56%
Cc1nnc2c(SCC(=O)N3CCN(c4ccccc4F)CC3)nc3ccccc3n12,Inhibition,[1],10.03%
same,Inhibition,[2],8.32%
same,Inhibition,[3],-3.27%
CCc1nnc2c(SCC(=O)Nc3cccc(OC)c3)nc3ccccc3n12,Inhibition,[1],3.16%
same,Inhibition,[2],3.37%
same,Inhibition,[3],-8.02%
COc1ccc(-c2cc3c4nn(CC(=O)Nc5cc(OC)ccc5OC)c(=O)n4ccn3n2)cc1,Inhibition,[1],11.83%
same,Inhibition,[2],1.43%
same,Inhibition,[3],-25.14%
CCOc1ccc(NC(=O)Cn2nc3c4cc(-c5ccc(C)cc5)nn4ccn3c2=O)cc1,Inhibition,[1],14.64%
same,Inhibition,[2],1.16%
same,Inhibition,[3],-37.08%
O=C(CCc1nnc2c3cc(-c4ccc(F)cc4)nn3ccn12)NCc1ccccc1Cl,Inhibition,[1],1.44%
same,Inhibition,[2],9.78%
same,Inhibition,[3],-27.21%
O=C(NCc1ccccc1)c1ccc2nn(CC(=O)N3CCN(c4ccccc4)CC3)c(=O)n2c1,Inhibition,[1],13.57%
same,Inhibition,[2],3.02%
same,Inhibition,[3],-23.82%
O=C(CSc1nc2ccccc2n2cnnc12)Nc1ccc2c(c1)OCCO2,Inhibition,[1],4.35%
same,Inhibition,[2],2.01%
same,Inhibition,[3],-3.4%
O=c1n(Cc2cccc(C(F)(F)F)c2)nc2c(S(=O)(=O)N3CCCCC3)cccn12,Inhibition,[1],6.48%
same,Inhibition,[2],1.28%
same,Inhibition,[3],-8.66%
Cc1ccc(NC(=O)Cn2nc3c4cc(-c5ccc(C)c(C)c5)nn4ccn3c2=O)cc1C,Inhibition,[1],4.54%
same,Inhibition,[2],4.1%
same,Inhibition,[3],-9.03%
Cc1nnc2ccc(S(=O)(=O)N(Cc3ccccc3F)c3cccc(F)c3)cn12,Inhibition,[1],4.31%
same,Inhibition,[2],10.13%
same,Inhibition,[3],-4.32%
COc1cccc(NC(=O)Cn2nc3c4cc(-c5ccc(Cl)cc5)nn4ccn3c2=O)c1,Inhibition,[1],8.34%
same,Inhibition,[2],4.47%
same,Inhibition,[3],-4.67%
Cc1cc2nn(CC(=O)Nc3cc(F)ccc3C)c(=O)n2c(Nc2ccc(F)cc2)n1,Inhibition,[1],8.72%
same,Inhibition,[2],0.87%
same,Inhibition,[3],-4.58%
Cc1nnc2c(=O)n(CC(=O)Nc3cccc(Br)c3)c3ccccc3n12,Inhibition,[1],7.61%
same,Inhibition,[2],-0.15%
same,Inhibition,[3],-11.02%
CSc1ccc(-c2noc(Cn3nc4ccc(-c5ccccc5)nn4c3=O)n2)cc1,Inhibition,[1],-3.08%
same,Inhibition,[2],17.1%
same,Inhibition,[3],-6.64%
O=C(Cn1nc2ccc(-c3ccccc3)nn2c1=O)Nc1ccc(F)c(Cl)c1,Inhibition,[1],7.19%
same,Inhibition,[2],1.94%
same,Inhibition,[3],-6.93%
Cc1cc(C)c(NC(=O)Cn2nc3c(Sc4cccc(F)c4)nccn3c2=O)c(C)c1,Inhibition,[1],9.01%
same,Inhibition,[2],0.95%
same,Inhibition,[3],-7.48%
COc1cc(NC(=O)Cn2nc3c(Oc4ccccc4)nccn3c2=O)cc(OC)c1,Inhibition,[1],11.9%
same,Inhibition,[2],-1.97%
same,Inhibition,[3],-7.5%
COc1ccc(NC(=O)Cn2nc3c(SC4CCCCC4)nccn3c2=O)cc1Cl,Inhibition,[1],-2.37%
same,Inhibition,[2],10.68%
same,Inhibition,[3],-22.74%
O=c1n(Cc2nc(-c3ccc(Br)cc3)no2)nc2ccc(-c3ccccc3)nn12,Inhibition,[1],7.97%
same,Inhibition,[2],1.04%
same,Inhibition,[3],-15.1%
O=C(CSc1nnc2c(=O)n(-c3ccccc3)ccn12)Nc1ccc2c(c1)OCO2,Inhibition,[1],8.73%
same,Inhibition,[2],0.46%
same,Inhibition,[3],-18.26%
Cc1ccc(Oc2nccn3c(=O)n(CC(=O)Nc4cccc(Cl)c4)nc23)cc1,Inhibition,[1],2.02%
same,Inhibition,[2],5.47%
same,Inhibition,[3],-14.56%
Cc1ccc(CN(c2ccccc2)S(=O)(=O)c2ccc3nncn3c2)cc1,Inhibition,[1],-1.94%
same,Inhibition,[2],-3.84%
same,Inhibition,[3],-7.34%
COc1ccc(NC(=O)Cn2nc3c4cc(-c5ccc(C)cc5)nn4ccn3c2=O)c(OC)c1,Inhibition,[1],9.2%
same,Inhibition,[2],7.88%
same,Inhibition,[3],-29.92%
Cc1nnc2ccc(S(=O)(=O)N(Cc3cccc(Cl)c3)c3ccc(F)cc3)cn12,Inhibition,[1],8%
same,Inhibition,[2],2.21%
same,Inhibition,[3],-6.34%
COc1cccc(Oc2nccn3c(=O)n(CC(=O)NCc4ccccc4Cl)nc23)c1,Inhibition,[1],18.21%
same,Inhibition,[2],-2.46%
same,Inhibition,[3],-9.66%
COc1ccccc1Cn1c(=O)c2sccc2n2c(=O)n(Cc3cccc(C)c3)nc12,Inhibition,[1],9.07%
same,Inhibition,[2],1.33%
same,Inhibition,[3],-25.61%
CCC(C)NC(=O)c1ccc2c(=O)n(C3CC3)c3nn(CC(=O)NC(C)C)c(=O)n3c2c1 (stereo not drawn),Inhibition,[1],17.09%
same,Inhibition,[2],-1.34%
same,Inhibition,[3],-38.88%
COc1cc(NC(=O)Cn2nc3ccc(C(=O)NCc4ccccc4)cn3c2=O)cc(OC)c1OC,Inhibition,[1],1.38%
same,Inhibition,[2],5.58%
same,Inhibition,[3],-8.4%
